Common to all, as to details: 25 µM; exposure: 24-48 hpf
The subject of assay [1] is Danio rerio Tg(wt1b:EGFP) embryo, pronephros. The assay can be described thus: glomerular separation, fold change vs DMSO control; higher = glomeruli further apart (abnormal). In short, it runs like this: (§1)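 Every feature is expressed as a fold change relative to the averaged DMSO-treated embryos of the same day. The exposure ran from 24 to 48 hpf at 28.5°C, with dechorionated Tg(wt1b:EGFP) zebrafish embryos in HEPES-buffered E3 containing 0.003% PTU, 0.5% DMSO and 25 μM compound. Dorsal pronephros images taken in agarose-filled 96-well plates were reduced to maximum projections, on which 16 reference points were set by hand in Fiji for a macro to compute distances and angles. Values more than 2 SD from the feature mean were not used.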

The test system is the same in assay [2]. Nature of the assay: glomerular width (mean of left and right), fold change vs DMSO control; higher = wider glomerulus. In short, it runs like this: as §1
Assay [3] shares this test system. The assay can be described thus: fraction of imaged embryos annotated as normal kidney; higher = less nephrotoxic; extreme values may be limits of the assay. The method in brief: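 The read-out is the proportion of embryos in each treatment manually annotated as normal-kidney. Exposure ran from 24 to 48 hpf at 28.5°C in 12-well plates, using dechorionated Tg(wt1b:EGFP) zebrafish embryos in 5 mM HEPES-buffered E3 with 0.003% PTU, 0.5% DMSO and 25 μM compound. For imaging, larvae were anaesthetised with tricaine, positioned dorsally in agarose-filled 96-well plates and captured by widefield fluorescence (470 nm, 10 z-slices), with scoring done on maximum projections.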

The test system is the same in assay [4]. Nature of the assay: pronephric angle neck segment to proximal convoluted tubule (mean of left and right), fold change vs DMSO control; higher = larger pronephric angle. The method in brief:
as §1

Structures can show the parent of a compound that is named as a salt. ± gives the standard deviation or the standard deviation of the averaged measurements.

With `CC(=O)OC(C)C[N+](C)(C)C` (centres undefined) [Methacholine chloride], in assay [1], the glomerular separation was 0.765 ± 0.28. The same compound had a glomerular width in assay [2] of 1.08 ± 0.0033. In addition, in assay [3], the “fraction of imaged embryos annotated as normal kidney” value (“fraction of imaged embryos annotated” below) was determined as 0.833. Moreover, the “pronephric angle neck segment” value in assay [4] came to 0.972 ± 0.011.
In the same order, the values of `CC1CC(OC(=O)C(O)c2ccccc2)CC(C)(C)N1C` (centres undefined) [Eucatropine hydrochloride] are 0.748 ± 0.31, 0.975 ± 0.042, 0.917 and 0.9583 ± 0.0057.
In turn, `CCN1CCN(c2cc3c(cc2F)c(=O)c(C(=O)O)cn3C2CC2)CC1` [Enrofloxacin] gave a glomerular separation in assay [1] of 0.888 ± 0.34. Moreover, the glomerular width in assay [2] was determined as 1.07 ± 0.12. Further, the “fraction of imaged embryos annotated” value in assay [3] came out at 0.917. Also, the “pronephric angle neck segment” value in assay [4] is 1.01 ± 0.037.
In the same order, the values of `CCc1nc(N)nc(N)c1-c1ccc(Cl)cc1` [Pyrimethamine] are 0.78 ± 0.26, 1.15 ± 0.041, 0.75 and 0.974 ± 0.018.
The matching figures for `COc1cc(N)c(Cl)cc1C(=O)NC1CCN(Cc2ccccc2)CC1` [Clebopride maleate]: 0.962 ± 0.3, 0.9245 ± 0.0057, 0.917 and 0.912 ± 0.027.
The compound `COc1cnc(NS(=O)(=O)c2ccc(N)cc2)nc1` [Sulfameter] came in with a glomerular separation in assay [1] of 0.925 ± 0.34. The same compound showed a glomerular width in assay [2] of 1.01 ± 0.021. Also, the “fraction of imaged embryos annotated” value in assay [3] worked out at 0.833. The “pronephric angle neck segment” value in assay [4] came to 0.9915 ± 0.0018.
Turning to `CC(NCCC(c1ccccc1)c1ccccc1)c1ccccc1` (centres undefined) [Fendiline hydrochloride], the glomerular separation in assay [1] was 1.17 ± 0.28. The same compound displayed a glomerular width in assay [2] of 0.995 ± 0.018. In addition, the “fraction of imaged embryos annotated” value in assay [3] stood at 0.727. Further, in assay [4], the “pronephric angle neck segment” value came to 1 ± 0.036.
`OCCN1CCN(CCCN2c3ccccc3Sc3ccc(Cl)cc32)CC1` [Perphenazine] had a glomerular separation in assay [1] of 0.838 ± 0.23. This compound also gave a glomerular width in assay [2] of 1.07 ± 0.063. Besides, in assay [3], the “fraction of imaged embryos annotated” value came to 0.917. Moreover, the “pronephric angle neck segment” value in assay [4] came out at 1.03 ± 0.012.
Compound `OCCN1CCN(CC/C=C2/c3ccccc3Sc3ccc(Cl)cc32)CC1` [Zuclopenthixol dihydrochloride] had a glomerular separation in assay [1] of 1.17 ± 0.21. In assay [2], this compound gave a glomerular width of 0.97247 ± 0.0005. Besides, in assay [3], the “fraction of imaged embryos annotated” value worked out at 0.833. The “pronephric angle neck segment” value in assay [4] worked out at 1.01 ± 0.039.
In the same order, the values of `NS(=O)(=O)Cc1noc2ccccc12` [Zonisamide] are 0.805 ± 0.15, 1 ± 0.059, 0.917 and 1.02 ± 0.017.
With `CNCC(O)c1ccc(O)c(O)c1` (centres undefined) [Racepinephrine hydrochloride], the glomerular separation in assay [1] worked out at 0.935 ± 0.21. The compound further registered a glomerular width in assay [2] of 0.946 ± 0.011. Besides, the “fraction of imaged embryos annotated” value in assay [3] stood at 0.667. Besides, the “pronephric angle neck segment” value in assay [4] worked out at 0.998 ± 0.035.
The compound `COc1ccccc1OCC(O)CO` (centres undefined) [Guaifenesin] showed a glomerular separation in assay [1] of 1.21 ± 0.52. In assay [2], the glomerular width came out at 0.929 ± 0.12. Moreover, the “fraction of imaged embryos annotated” value in assay [3] is 0.917. In assay [4], the “pronephric angle neck segment” value amounted to 1.07 ± 0.035.
With `c1ccc(C2CN3CCSC3=N2)cc1` (centres undefined) [Tetramisole hydrochloride], the glomerular separation in assay [1] is 0.817 ± 0.29. Also, in assay [2], the glomerular width was 1.05 ± 0.032. Besides, in assay [3], the “fraction of imaged embryos annotated” value came out at 0.75. Moreover, in assay [4], the “pronephric angle neck segment” value was 0.94 ± 0.035.
As for `O=C(O)CCNC(=O)c1ccc(/N=N/c2ccc(O)c(C(=O)O)c2)cc1` [Balsalazide Sodium], the glomerular separation in assay [1] was found to be 0.832 ± 0.29. Moreover, in assay [2], the glomerular width was 1.03 ± 0.012. In addition, the “fraction of imaged embryos annotated” value in assay [3] was 0.833. Also, the “pronephric angle neck segment” value in assay [4] amounted to 1.08 ± 0.012.
For the compound `CC(C)NC[C@@H](O)COc1ccc(CC(N)=O)cc1` [(R)-(+)-Atenolol], in assay [1], the glomerular separation stood at 0.655 ± 0.16. The glomerular width in assay [2] came to 0.977 ± 0.036. Further, in assay [3], the “fraction of imaged embryos annotated” value was found to be 0.917. The “pronephric angle neck segment” value in assay [4] came to 0.977 ± 0.029.
The compound `Cc1cc(CC(=O)O)n(C)c1C(=O)c1ccc(Cl)cc1` [Zomepirac sodium salt] returned a glomerular separation in assay [1] of 0.83 ± 0.4. The compound further had a glomerular width in assay [2] of 0.811 ± 0.033. Moreover, the “fraction of imaged embryos annotated” value in assay [3] turned out to be 0.273. Besides, the “pronephric angle neck segment” value in assay [4] turned out to be 1.23 ± 0.062.
Turning to `OCCN1CCN(CCCN2c3ccccc3C=Cc3ccccc32)CC1` [Opipramol dihydrochloride], the glomerular separation in assay [1] worked out at 0.662 ± 0.23. For the same compound, the glomerular width in assay [2] was 1.1 ± 0.043. Besides, in assay [3], the “fraction of imaged embryos annotated” value turned out to be 0.75. For the same compound, the “pronephric angle neck segment” value in assay [4] was found to be 1.02 ± 0.076.
Consider `CC(C)NC[C@H](O)COc1cccc2ccccc12` [(S)-propranolol hydrochloride], for which the glomerular separation in assay [1] came out at 0.888 ± 0.27. This compound displayed a glomerular width in assay [2] of 1.03 ± 0.017. Also, the “fraction of imaged embryos annotated” value in assay [3] was 0.75. The “pronephric angle neck segment” value in assay [4] is 0.9744 ± 0.0062.
`O=C(Nc1ccccc1)OCC(CN1CCCCC1)OC(=O)Nc1ccccc1` (centres undefined) [Diperodon hydrochloride] gave a glomerular separation in assay [1] of 1.1 ± 0.41. The compound further showed a glomerular width in assay [2] of 0.984 ± 0.04. Further, the “fraction of imaged embryos annotated” value in assay [3] came to 0.818. Further, the “pronephric angle neck segment” value in assay [4] worked out at 1.04 ± 0.024.
The matching figures for `COc1ncnc(NS(=O)(=O)c2ccc(N)cc2)c1OC` [Sulfadoxine]: 0.694 ± 0.18, 0.997 ± 0.062, 0.833 and 1.02 ± 0.066.
In the same order, the values of `Cc1ccc(C)c(OCCCC(C)(C)C(=O)O)c1` [Gemfibrozil] are 5.88 ± 2.2, 0.602 ± 0.06, 0 and 1.73 ± 0.11.
In the same order, the values of `N/C(=N\C(=O)c1nc(Cl)c(N)nc1N)NCc1ccccc1` [Benzamil hydrochloride] are 0.935 ± 0.43, 1.05 ± 0.019, 0.917 and 0.98 ± 0.018.
Compound `C#C[C@]1(O)CC[C@H]2[C@@H]3CCC4=Cc5oncc5C[C@]4(C)[C@H]3CC[C@@]21C` [Danazol] gave a glomerular separation in assay [1] of 3.7 ± 1.5. In assay [2], this compound registered a glomerular width of 0.592 ± 0.0074. In addition, the “fraction of imaged embryos annotated” value in assay [3] came to 0. In assay [4], the “pronephric angle neck segment” value came out at 1.1 ± 0.12.
As for `COc1cc(NS(=O)(=O)c2ccc(N)cc2)nc(OC)n1` [Sulfadimethoxine], the glomerular separation in assay [1] was found to be 1.02 ± 0.48. The same compound displayed a glomerular width in assay [2] of 1.04 ± 0.014. The “fraction of imaged embryos annotated” value in assay [3] turned out to be 1. The “pronephric angle neck segment” value in assay [4] stood at 1.01 ± 0.021.
In assay [1], `CC[C@]12CCCN3CCc4c(n(c5ccccc45)[C@@](O)(C(=O)OC)C1)[C@@H]32` [Vincamine] yielded a glomerular separation of 0.967 ± 0.23. In assay [2], this compound gave a glomerular width of 0.965 ± 0.01. The “fraction of imaged embryos annotated” value in assay [3] came out at 0.909. The “pronephric angle neck segment” value in assay [4] was determined as 1.05 ± 0.057.
The compound `CC1CCc2c(N3CCC(O)CC3)c(F)cc3c(=O)c(C(=O)O)cn1c23` (centres undefined) [Nadifloxacin] displayed a glomerular separation in assay [1] of 1.13 ± 0.33. The compound further came in with a glomerular width in assay [2] of 1.01 ± 0.031. The “fraction of imaged embryos annotated” value in assay [3] is 0.917. In assay [4], the “pronephric angle neck segment” value stood at 1.04 ± 0.029.
In the same order, the values of `C[N+]1(CCCCC[N+]2(C)CCCC2)CCCC1` [Pentolinium bitartrate] are 1.28 ± 0.5, 1.0393 ± 0.0007, 0.75 and 1.05 ± 0.052.
In the same order, the values of `CCOC(=O)C(C)(C)Oc1ccc(Cl)cc1` [Clofibrate] are 2.62 ± 1.7, 0.608 ± 0.044, 0 and 1.66 ± 0.033.
The matching figures for `N=C(N)NCc1cccc(I)c1` [Iobenguane sulfate]: 0.901 ± 0.19, 1.02 ± 0.015, 1 and 1.02 ± 0.035.
In assay [1], `CCN(CC)CCNC(=O)c1cc(Br)c(N)cc1OC` [Bromopride] displayed a glomerular separation of 0.903 ± 0.35. In addition, in assay [2], the glomerular width was found to be 1.04 ± 0.015. The “fraction of imaged embryos annotated” value in assay [3] was 1. The “pronephric angle neck segment” value in assay [4] was determined as 1.02 ± 0.036.
With `CC(C)Nc1cccnc1N1CCN(C(=O)c2cc3cc(NS(C)(=O)=O)ccc3[nH]2)CC1` [Delavirdine], in assay [1], the glomerular separation is 0.975 ± 0.41. Further, the glomerular width in assay [2] came out at 1.16 ± 0.017. Besides, the “fraction of imaged embryos annotated” value in assay [3] turned out to be 0.667. In addition, in assay [4], the “pronephric angle neck segment” value turned out to be 0.921 ± 0.045.

The values above are taken from the supplement of paper PMC7366291.
